The whole screen tested about 2,100 compounds, of which about 180 (8.6%) showed an effect of 50% or more. The sample as a whole holds a higher share of strong results than the screen did.
Tested on: MOLM1 and UCSD/AML1 (averaged)
Assay: cell viability relative to DMSO control (POC); higher = less growth inhibition
Conditions: 1 µM; 72 h
Procedure: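 Primary viability screen in the 3q26 EVI1-high AML cell lines MOLM1 and UCSD/AML1 (1.5e3 cells/well, 384-well), compounds at 1 uM for 72 h. ATP CellTiter-Glo read-out given as percent of viable cells over DMSO control (POC), averaged over duplicates. DMSO was the negative control and 5 uM etoposide the positive control. This mapping covers the MicroSource Spectrum and Selleck anticancer libraries (drug names).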

Q: With COc1cc2ccc(=O)oc2c2ccoc12 as the compound, how does the cell viability read?
A: 104%

Q: N[C@@H]1C[C@H]1c1ccccc1.N[C@H]1C[C@@H]1c1ccccc1 was tested. Which cell viability did it give?
A: 93.1%

Q: For CCCC(C)C1(CC)C(=O)NC(=S)NC1=O (stereo unspecified), which cell viability is on record?
A: 96.6%

Q: Which cell viability does the source give for C[C@]12CC[C@H](O)C[C@@H]1CC[C@@H]1[C@@H]2CC[C@]2(C)C(=O)CC[C@@H]12 here?
A: 98.7%

Q: With C[C@H]1CC[C@]2(NC1)O[C@H]1C[C@H]3[C@@H]4CC[C@H]5C[C@@H](O)CC[C@]5(C)[C@H]4CC[C@]3(C)[C@H]1[C@@H]2C as the compound, how does the cell viability read?
A: 93.3%

Q: With CC1(C)C2CC(=O)[C@]3(C)C(CC[C@@]4(C)[C@H](c5ccoc5)OC(=O)[C@H]5O[C@]543)[C@@]2(C)C(=O)C[C@H]1O (stereo partly specified) as the compound, how does the cell viability read?
A: 87.6%

Q: For COc1cc2c(cc1O)C[C@H]1c3c(cc(O)c(OC)c3-2)CCN1C, which cell viability is on record?
A: 99%

Q: With O=C(NC(=O)c1c(F)cccc1F)Nc1ccc(Cl)cc1 as the compound, how does the cell viability read?
A: 118%

Q: With COP(N)(=O)SC (stereo unspecified) as the compound, how does the cell viability read?
A: 111%

Q: For COc1ccc2c(c1OC)C(=O)O[C@H]2[C@H]1c2cc3c(cc2CCN1C)OCO3, which cell viability is on record?
A: 93.9%

Q: With C[N+]1(C)CCc2cc3c(cc2[C@H]1[C@@H]1OC(=O)c2c1ccc1c2OCO1)OCO3 as the compound, how does the cell viability read?
A: 104%

Q: For N#C/C(=C\c1cccc(O)c1)C(=O)O [alpha-CYANO-3-HYDROXYCINNAMIC ACID], which cell viability is on record?
A: 94.3%

Q: C[C@@H]1O[C@@H](O[C@H]2CC[C@]3(C=O)[C@H]4CC[C@]5(C)[C@@H](C6=CC(=O)OC6)CC[C@]5(O)[C@@H]4CC[C@]3(O)C2)[C@H](O)[C@H](O)[C@H]1O was tested. Which cell viability did it give?
A: 1.83%

Q: O=c1c2ccccc2[se]n1-c1ccccc1 was tested. Which cell viability did it give?
A: 97.5%

Q: For CN1C2CCC1CC(O)C2 (stereo unspecified), which cell viability is on record?
A: 109%

Q: CCC(C)C(=O)OC1CC2(C)C(c3ccoc3)OC(=O)CC23OC2(C)OC34C(OC(=O)C(C)C)C3(O)C(OC(=O)C5(C)OC5C)C5(C)CC3(O)C(C)(C5CC(=O)OC)C14O2 (stereo unspecified) was tested. Which cell viability did it give?
A: 91.2%

Q: How did the cell viability turn out when CNC(=O)Oc1cccc2c1OC(C)(C)C2 was run?
A: 85.3%

Q: How did the cell viability turn out when C/C(=C\c1csc(C)n1)[C@@H]1C[C@@H]2O[C@@H]2CCC[C@H](C)[C@H](O)[C@@H](C)C(=O)C(C)(C)[C@@H](O)CC(=O)O1 [Epothilone A] was run?
A: 18.5%

Q: For CC(=O)O[C@H]1C[C@@H]2CC[C@@H]3[C@H](CC[C@@]4(C)[C@H]3C[C@H]([N+]3(C)CCCCC3)[C@@H]4OC(C)=O)[C@@]2(C)C[C@@H]1[N+]1(C)CCCCC1, which cell viability is on record?
A: 88.6%

Q: CC(C)N(CCC(C(N)=O)(c1ccccc1)c1ccccn1)C(C)C (stereo unspecified) was tested. Which cell viability did it give?
A: 113%

Q: How did the cell viability turn out when N#C/C(=C\c1ccc(O)cc1)C(=O)O [alpha-CYANO-4-HYDROXYCINNAMIC ACID] was run?
A: 113%

Q: With CC1(C)C(=O)[C@@H]2O[C@@H]2[C@@]2(C)C1C[C@@H](O)[C@]1(C)C2CC[C@@]2(C)[C@H](c3ccoc3)OC(=O)C3OC321 (stereo partly drawn) [1,2alpha-EPOXYDEACETOXYDIHYDROGEDUNIN] as the compound, how does the cell viability read?
A: 91.4%

Q: For C/C=C/c1ccc2c(c1)OCO2, which cell viability is on record?
A: 108%

Q: For CC(=O)O[C@H]1[C@H]2[C@@H](OC(=O)Cc3ccccc3)[C@@H](C)C[C@]2(OC(C)=O)C(=O)/C(C)=C/[C@@H]2[C@H](CC[C@@]13CO3)C2(C)C, which cell viability is on record?
A: 96.8%

Q: With CC1(C)C(=O)C=C[C@@]2(C)C1=C(O)C(=O)[C@]1(C)[C@@H]2CC[C@@]2(C)[C@H](c3ccoc3)C[C@H]3O[C@]321 as the compound, how does the cell viability read?
A: 85.9%

Q: For C[C@]12CCC(=O)C=C1C=C[C@@H]1[C@@H]2CC[C@@]2(C)[C@H]1CC[C@@]2(O)CCC(=O)O, which cell viability is on record?
A: 111%

Q: Which cell viability does the source give for CNC1CC(N)C(O)C(OC2OC(CO)C(O)C3OC4(OC(C(N)CO)C(O)C(O)C4O)OC23)C1O (stereo unspecified) here?
A: 103%

Q: Which cell viability does the source give for CC[C@H]1[C@@H]2C[C@H]3[C@@H]4N(C)c5ccccc5[C@]45C[C@@H]([C@@H]2[C@H]5O)N3[C@@H]1O here?
A: 109%

Q: With C[C@@H]1CC[C@]2(NC1)O[C@H]1C[C@H]3[C@@H]4CC=C5C[C@@H](O)CC[C@]5(C)[C@H]4CC[C@]3(C)[C@H]1[C@@H]2C as the compound, how does the cell viability read?
A: 94.1%

Q: How did the cell viability turn out when C/C=C(\C)C(=O)O[C@H]1C[C@@H](OC(C)=O)[C@@]2(C(=O)OC)CO[C@H]3[C@@H](O)[C@@](C)([C@]45O[C@@]4(C)[C@H]4C[C@@H]5O[C@@H]5OC=C[C@@]54O)[C@H]4[C@]1(CO[C@]4(O)C(=O)OC)[C@@H]32 was run?
A: 97.3%

Q: How did the cell viability turn out when C/C(=C\c1csc(C)n1)[C@@H]1C[C@@H]2O[C@]2(C)CCC[C@H](C)[C@H](O)[C@@H](C)C(=O)C(C)(C)[C@@H](O)CC(=O)O1 [Epothilone B (EPO906)] was run?
A: 13.4%

Q: For CC(C)=CCC[C@]1(C)C=Cc2c(O)c3c(c(CC=C(C)C)c2O1)O[C@]12C(=C[C@@H]4C[C@H]1C(C)(C)O[C@@]2(C/C=C(/C)C(N)=O)C4=O)C3=O, which cell viability is on record?
A: 13.2%

Q: With CC[C@@]1(O)C[C@H](O[C@H]2C[C@H](N(C)C)[C@H](O)[C@H](C)O2)c2c(cc3c(c2O)C(=O)c2c(O)ccc(O)c2C3=O)[C@H]1C(=O)OC as the compound, how does the cell viability read?
A: 0.762%

Q: How did the cell viability turn out when O=C1CCC[C@@H]2[C@H]3C[C@@H](CN12)[C@@H]1CCCCN1C3.[O-][Cl+3]([O-])([O-])O was run?
A: 95.6%

Q: How did the cell viability turn out when CC1CC(Cl)CCC1C(=O)OC(C)(C)C (stereo unspecified) was run?
A: 102%

Q: For CC1=CCCC2C1(C)CCC(C)C2(C)CC/C(C)=C/Cn1c[n+](C)c2c(N)ncnc21 (stereo unspecified) [AGELASINE (stereochemistry of diterpene unknown)], which cell viability is on record?
A: 109%

Q: CCN1C[C@]2(COC)[C@H](O)C[C@H](OC)[C@@]34[C@@H]5C[C@@]6(O)[C@H](OC(=O)c7ccccc7)[C@@H]5[C@@](OC(C)=O)([C@@H]([C@H](OC)[C@H]23)[C@@H]14)[C@@H](O)[C@@H]6OC was tested. Which cell viability did it give?
A: 100%

Q: Which cell viability does the source give for C=C[C@H]1CN2CC[C@H]1C[C@H]2[C@H](O)c1ccnc2ccccc12 here?
A: 105%

Q: With CN[C@@H](C)[C@@H](O)c1ccccc1 as the compound, how does the cell viability read?
A: 105%

Q: How did the cell viability turn out when Cc1c(O)c(O)cc2c1CC=C1[C@@]2(C)CC[C@@]2(C)[C@@H]3C[C@](C)(C(=O)O)CC[C@]3(C)CC[C@]12C was run?
A: 11.5%

Q: CC1(C)N([O-])[N+](=O)C1(C)Br (stereo unspecified) was tested. Which cell viability did it give?
A: 109%
